This test relates to LXRa homodimer (NR concentration 270 nM). Description: PBM binding z-score (relative to random genomic background probes); higher = stronger binding; sequences stand for … in GC…GCGATTGACAGCGTAGAATGAAGG
Summed up:
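Binding z-scores take random background probes as their reference. They come from custom Agilent 4×180K protein-binding microarrays incubated 1 h with ligand-free nuclear receptor dimers, with antibodies against each partner (one per run) detecting binding. Scanned fluorescence was regression-normalized.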
Take TCTAGCAGGCCAGAGGGTCACACAAGAGGTACGG: the PBM binding z-score is -0.408.

AGTCAAAGTTCACTTGGTAACGTAAGATTCAGCT gave a PBM binding z-score of 3.34.

For the sequence CCGACTGGGGCAGAAAGGTTACCATGCCATCCGG, the PBM binding z-score is -0.401.

Turning to GCTCGGAGGACACGGTCAGAGCTTTGTCCGTAGA, the PBM binding z-score is -0.568.

CCTATTAGTTGACCATAAGGTCAACCGAAGCTCG registered a PBM binding z-score of 3.35.

AGTCAAAGCTCATCTAGGTAACGTAAGATATGCT: the PBM binding z-score was -0.275.

TCTAGTTGGTCACGAAGGTCACACACGACGGGTA had a PBM binding z-score of 1.75.

The sequence TCAGATAGGTAATACAGGTGAAAGTCGGCATCTA yielded a PBM binding z-score of 0.032.

On to CAGCCTAGGTCGGGGCCAGTATAGGAGGAACGTT, for which the PBM binding z-score was -0.6.

As for CGAACTAGATCAAGGACAGTGAATCTCCGCACGC, the PBM binding z-score is -0.0881.

For the sequence CGTCCAAGGTCAAGGTCAGCGAAAGAGACTCGAA, the PBM binding z-score came out at 1.11.

Turning to CAGCCTAGGTCAAGGCCAGTATAGGAGGAACGTT, the PBM binding z-score is -0.0783.

As for ATACCAAGGTGATCGTGAGGTGGTTGATACTAAC, the PBM binding z-score turned out to be 0.0365.

Consider CAAACTAGGTCGCAGAGGTCAAAGTCCGTGCGTA, for which the PBM binding z-score was 5.84.

On to ATCTCTAAGTAAGACTCAGTTCAGTGAAGAACGC, for which the PBM binding z-score came out at 0.509.

For CGTCAAAGTTCAACTAAGGTAACGGAAAGCACGC, the PBM binding z-score is 3.33.

In turn, TCTTGTAGATTAAAGGTTAAGAAAGCCGAAGCCT displayed a PBM binding z-score of 0.568.

TCGTATAGGTAAAGGTGAAAGTCGAACGATATGA: the PBM binding z-score turned out to be 0.11.

In the case of CCTGCTAGGTCAATGGTCAACTAAAGCAGCTCGC, the PBM binding z-score is -0.236.

Turning to TCTCGGACGACACGAAGGTCAGAGCTTTCCAGAG, the PBM binding z-score was -0.0974.

For the sequence AAAGACAGGTGATGAAGGTAACTCAGGCTATCAT, the PBM binding z-score stood at 0.0332.

For the sequence TCTTGTAGTTCAGCAGGTTAAGAAAGCTGGCCAA, the PBM binding z-score was 0.28.

As to TAGAGTAGGTTAGTCGGGGCATTCAGCCAACATA, the PBM binding z-score amounted to 0.155.

As to CGTCCAAGGTCAGAGAGGTAAGTGAATGCCGAGT, the PBM binding z-score was 0.174.

In the case of CCGACTGTGGCAAAGGTTACCATACTCAGTACGA, the PBM binding z-score came to 0.228.

For the sequence CAGCCGAGGTCAGGGCCAGTATAGGAGGAACGTT, the PBM binding z-score is -0.152.

As for CCAACTAGGTCAAGGTCAAAGTCGGTTTGTGCCA, the PBM binding z-score was 4.61.

Consider CCTAGCAGGCCCATCTGGGTCACTCAAGGCTTGA, for which the PBM binding z-score was -0.426.

In turn, CATCAAAGTTCAACTAAGGTAACGTAAAGCACGC registered a PBM binding z-score of 5.03.

As for ACTAGCTGGTCAGCTGAGGTCACACACAATTCGG, the PBM binding z-score is 2.15.

Consider TCTTGTAGATCAACAGGAGGTTGAGAAAGATCGA, for which the PBM binding z-score was -0.188.

Consider CTACCAAGGTGAACAAGGTCGTGGATTACTATTC, for which the PBM binding z-score was -0.154.

The sequence ACTCGGAGGACAAAGGTCAGAGCTACGCCAGTGA displayed a PBM binding z-score of 1.61.

Regarding TCTTGTAGATCAATAGAGTTTAAGAAAGTGCGCT, the PBM binding z-score came to 0.0611.

With TAGCCCAGGTCATGCGGGCCAGTATAGTGTCGGC, the PBM binding z-score was 0.136.

AGAACAAGGGCAATGAGTTGATAGCACGGGTGGC: the PBM binding z-score was -0.454.

CCTACTGGGCCACGAAAGGTCATTGAATCAGTGA registered a PBM binding z-score of 4.09.

For GCTTGTTGATCAAGGTTAAGAAAGACTAAGCTAA, the PBM binding z-score was -0.456.

CCTACTGGGCCAAGGACATTGATCAGTCAAAGCA: the PBM binding z-score is -0.118.

Regarding AGAATGAGGTTATACCTAGATCAGGGAAGAAAGT, the PBM binding z-score was -0.0251.

For the origin of these results see the supplement of paper PMC6555819.
